# According to the supplement of paper PMC6555819:
# System: VDR:RXRa (NR concentration 270 nM, RXRa partner concentration 90 nM)
# Experiment: PBM binding z-score (relative to random genomic background probes); higher = stronger binding; sequences stand for … in GC…GCGATTGACAGCGTAGAATGAAGG
# Procedure: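 Protein-binding microarray (Agilent 4x180K custom design, double-stranded 60-nt probes: 5' GC cap, 34-nt variable region, 24-nt constant primer region; full probe sequence given). Purified or IVT nuclear receptor:RXRα heterodimers (3:1 NR:RXRα, mostly 270:90 nM) or homodimers were incubated for 1 h in PBS with 2% milk and no ligand, then detected with Alexa488 antibodies. Fluorescence from o1-orientation probes (~5 replicates averaged) was converted to z-scores against 500 random hg19 background probes. Variable regions are seed direct-repeat (DR0–DR5) sites, all their single-nucleotide variants and half-site ablations.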
row,Sequence,PBM binding z-score
1,ATCGAAAGGTCGAGGTGATTATAGAGAAAGGGAA,2.43
2,CGTCCCAGGTCATAGGAGGTCAGTGAAGACAGAT,6.01
3,GCTATTAGTTGAAAGGGCAACCGTATGATTCTCG,0.653
4,TCTCGGAGGACACGAAGGTCAGAACTTTCCAGAG,2.18
5,CCTTACGGGTCACTCCAGGTTACAGCATCGGAGT,3.95
6,TCTATTAGTTGAAGTGCAACCGACGAGTCCGTTT,1.22
7,ATACCAAGGTGATCGTGGGGTCGTTGATACTAAC,3.44
8,ACTATTAGTTGAGACGTGGGCAACCGATAGGTTG,-0.5
9,ACTAGCAGGCCAAGTTTGGGTCAATCAAACAAAG,0.502
10,AGAATGAGGTTATACGTAGATCAGGGATGAAAGT,1.47
11,ATCGAAGGGTCGAGGTGAGTATAGAGAAAGGGAA,1.37
12,CCTCGGAGGACAACAGGAGATCAGAGCTGCCAGA,-0.616
13,ATCGAAAGTTCGTGAGGTGAGTATACAGAAAGGC,2.02
14,ATATGTAGGTTAGCTAGGGTCATTCAGACTAGGC,5.2
15,AGAACGAGGGCAATGAGTAGATAGCACGGGTGGC,1.15
16,TCTCGGAGGACACGAAGGACAGAGCTTTCCAGAG,-0.0596
17,AGTCAAAGTTCATCTAGGTAACCTAAGATATGCT,5.11
18,ACTATTAGTTGACTTAGGGCAAGCGATACGACGC,0.174
19,AGTCAAGGTTCATCTAGGTAACGTAAGATATGCT,4.56
20,CCGACAGGGGCATAAGGTTACCATAAGCCAGCCC,1.1

row,Sequence,PBM binding z-score
1,CCTCGGAGGACAGAAGGTCAGAACTGTCCGCTTT,0.995
2,GCGACTGGGGCAAAGCCGGTTACCATAAGGTTGG,-0.76
3,ACTTACGGATCAACGAGGTTATAGCACGCGTATA,4.59
4,ATCTCTAGGAAACAAGTTCAGTGAAAGAGAGGAC,1.45
5,GCTATTAGTTGAAAGGGCAATCGAATGATTCTCG,0.219
6,TAAGACAGGTGAAGGTAACTCAGGTACGCAGTCG,0.46
7,CGAAGTAGGTCAAGGACAGTGAATCTCCGCACGC,1.52
8,TAGCCTAGGTCAGATCGGGCCAGAATACGCTATA,0.522
9,ATCGAAAGGTCGAACGTGAGTATACCCACCCGAA,2.88
10,TCATATAGGTAAATGCTAGGTGAAACTCCGATCT,0.855
11,TCGTGTAGATCAACAGGAGGTTAAGAAAGATCGA,0.314
12,CAAACTAGGTCAAGGTCATAGTCGGTTTGTGCCA,5.01
13,CCTTACGGGTCAAGGTTATAGCGCGGGTGGTACG,3.22
14,ACTATTAGTTGAGTCGAGGGCAACCGATAGGTTG,0.728
15,TTACCAAGGTGAAAGGACGTTGATGCACGCCTTG,0.0674
16,AGTCAAAGTTCACTAGGTAACCTAAGATTCAGCT,4.04
17,CCTTACGGGGCACTGACAGGTTATAGCATTTGGA,-0.341
18,CCTACTGGGCCATTCAGAGGTGATTGATCATATG,-0.104
19,CGTCCAAGGTCATAGGAGGTCAGCGAAGACAGAT,6.6
20,CCGACTGGAGCAGAAAGGTTACCATACCATCCGG,0.564
